# Compound activity: PubChem, National Center for Advancing Translational Sciences (NCATS)
# An excerpt weighted towards active compounds, which were near 11% of everything screened.
# Luciferase inh = inhibitors of firefly (Photinus pyralis) luciferase. Potency, µM (series often up to 115 µM), hits mostly inhibitors. actives 2.5% (n = 76,000). purified P. pyralis luciferase, luminescence, biochemical. P08659. AID 1347043; note: nearly all actives have a fitted effect of over 65% in size
#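 Luminescence read by CCD imaging after purified firefly luciferase (10nM final) was added to substrate buffer holding 10uM D-luciferin and 10uM ATP, pH 7.5, pre-dosed with compound.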
# HEK293 tox = kills HEK 293 cells; HEK 293 viability, ATP luminescence (CellTiter-Glo), 48-72 h; Potency, µM (series often up to 115 µM), for the others: at the highest dose activity change, negative = cytotoxicity, hits mostly inhibitors; actives 6.6% (n = 94,000); AID 1345083; note: nearly all actives have a fitted effect of over 60% in size
#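 Cytotoxicity was scored by loss of ATP-coupled luminescence (CellTiter-Glo) in HEK 293 cells. Compound treatment ran 48 or 72 hr at 37 degree Celsius, 5% CO2, 95% humidity.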
# 3T3 cytotox = NIH 3T3 cell cytotoxicity; Potency, µM (top dose mostly 96.7 µM), inactives show at the highest dose activity change, negative = cytotoxicity, usual class: inhibitors; NIH 3T3 viability, CellTiter-Glo ATP luminescence, 48-72 h; actives 4.3% (n = 94,000); note: nearly all actives have a fitted effect of over 55% in size
#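 ATP-dependent luminescence (CellTiter-Glo) served as the viability signal for NIH 3T3 cells treated with compound for 48 or 72 hr at 37 °C.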
# NPR1 antag = human Npr1 receptor antagonism. P16066. HEK293 hNpr1 GloSensor cGMP, ANP-stimulated luminescence. Potency, µM (highest dose often 46.3 µM), inactives show at the highest dose activity change, negative = inhibition, hits mostly inhibitors. actives 1.6% (n = 76,000). AID 1347048; calls by dose curve; note: nearly all actives have a fitted effect of over 60% in size
#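 HEK293 cells stably expressing human Npr1 and cGMP GloSensor pGS-40F, loaded 2 h with 2% GloSensor reagent, given compound 30 min at room temperature. Luminescence read before and 20 min after 0.1 nM hNppA.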
# * hit, by the source's call; i = inactive; ? = inconclusive; . = no result given; [ ] = remark or other dose. Unless noted, calls come from the whole dose curve; as a rule, active = well fitted curve in the direction sought with a large enough effect; inconclusive = small, poorly fitted or top-dose-only effect, or another doubt; inactive = no such curve, though single readings can be large; an effect the other way counts as inactive or inconclusive. % is set by controls: 0 for no effect and ±100 for the full control effect; potency is the fitted concentration of half-maximal effect.
SMILES,Luciferase inh,HEK293 tox,3T3 cytotox,NPR1 antag
Cc1ccc(-c2noc([C@@H]3Cc4nc[nH]c4CN3Cc3ccc(N(C)C)cc3)n2)cc1,?,89.1µM*,100µM*,?
Cc1nc(C(=O)N2CCOc3c(O)cc(-c4cccc(Cl)c4)cc3C2)c(C)o1,i,39.8µM*,?,?
Cc1nn(-c2ccccc2)c2c1C(C)N(CC1CN(C(=O)c3ccc(Cl)cc3)C1)C2=O (centres undefined),.,?,35.5µM*,.
Cc1nnc(-c2cc(-c3ccc(N4CCOCC4)cc3)ccn2)n1C1CCCCC1,?,79.4µM*,?,1.9%[70.6 µM]
COc1ccc(C(=O)NC2CCN(c3nccc(Nc4ccccc4OC)n3)CC2)cc1,.,-17.6%,-6.2%,.
CCCOc1cccc(-c2nc(C(=O)NCC)cs2)c1,i,31.6µM*,?,-18.0%
COc1cccc(CC(=O)Nc2ccc3ncnc(N4CCCC4)c3c2)c1,i,?,?,4.9%
O=C(Nc1ccccc1F)NC1CCCN(CCn2nc3n(c2=O)CCCC3)C1 (centres undefined),.,0.9%,0.8%,.
Cc1nc(CN2Cc3nc(-c4ccc(Cl)cc4)ccc3OCC2=O)cs1,i,?,?,?
CN(Cc1ccccc1)C(=O)C[C@@H]1CCNC[C@@H]1Cc1cc(-c2ccc(F)cc2)on1,i,35.5µM*,31.6µM*,-22.6%[70.6 µM]
COCCNc1ccc2nnc(-c3ccc(C)cn3)n2n1,i,-3.9%[230 µM],112µM*,3.0%[70.6 µM]
Cc1cc(C)n(Cc2cccc(C(=O)N[C@@H]3CCNC[C@H]3O)c2)n1,i,-1.9%,-0.2%,7.5%
O=C(Cc1ccccn1)NCCNC(=O)c1cccc(-c2ccsc2)c1,.,-29.5%[172 µM],-19.2%[138 µM],.
O=C(NC(c1ccccc1)c1ccccc1)c1cnc2c(c1)N(Cc1ccccc1)CCC2,i,?,?,2.9%[70.6 µM]
Cc1cccc(-c2cccc(CN3CCC(NC(=O)c4ccc(Cl)cc4)CC3)c2)c1,.,-30.4%,-21.0%,.
CC(C)C[C@@H]1N[C@H](C(=O)N2CCN(C)CC2)Cc2cn(Cc3cccnc3)c3cccc1c23,i,-11.9%,-8.9%,2.0%
CCOC(=O)C1CCN(C(=O)CC(c2ccc(Cl)cc2)c2cn(C)c3ccccc23)CC1 (centres undefined),i,?,?,-16.0%
O=C(NCc1ccc(F)cc1)c1nc2sccn2c1-c1cccc(C(F)(F)F)c1,.,63.1µM*,?,.
FC(F)(F)c1ccc(-c2cnc([C@@H]3COCCN3Cc3ccccn3)[nH]2)cc1,i,56.2µM*,39.8µM*,-5.9%[70.6 µM]
COc1ccc(-c2cc3c(=O)n(CCNC(=O)c4ccc(F)cc4)ccn3n2)cc1,?,?,-10.7%,-8.9%
O=C(CCc1ccccc1)NCC(=O)N1CCCCCCNC(=O)CC1c1ccccc1 (centres undefined),i,2.0%,i,2.1%
Cc1nn2c(c1-c1cccnc1N1CCOCC1)N(Cc1ccccc1)CCC2,i,63.1µM*,?,-27.4%[70.6 µM]
C=CCNC(=O)CN1CN(c2ccccc2)C2(CCN(C(=O)NCc3ccccc3)CC2)C1=O,i,-15.6%,-29.7%,-2.0%
CN1C[C@H](C(=O)Nc2cccc(Cl)c2)C[C@H]1c1cccc(C(F)(F)F)c1,i,35.5µM*,31.6µM*,-22.1%[70.6 µM]
COCc1ccc2c(c1)c(OC(C)(C)C(=O)N1CCOCC1)nn2Cc1cccc(OC)c1,i,-29.3%,3.98µM*,4.5%
CC1=C[C@@H](CNCCN(C)C)[C@H](C(C)C)C[C@H]1Cc1nnc(-c2ccc(C)cc2)o1,i,35.5µM*,35.5µM*,-3.1%[70.6 µM]
O=C(CN1CCCC1)N[C@H]1CC[C@H](Nc2nccc(-c3cccnc3)n2)C1,i,44.7µM*,?,1.9%
